# Sampled rows, rich in hits. Any-hit rate of the full collection: about 4.5%.
# Gli-Sufu block – antagonists of Gli-Sufu signaling; Sufu-KO-LIGHT fibroblasts, Gli luciferase reporter luminescence; actives 0.74% (n = 340,000); inhibition, % at 5 µM;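 active means inhibition above about 55%, limit read from the data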
# Mdm2 MdmX PPI – human Mdm2/MdmX binding inhibition; SaOS-2 split-luciferase Mdm2/MdmX complementation, luminescence; actives 3% (n = 330,000); AID 485346; O15151+Q00987; inhibition, % at 8 µM;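 active means inhibition of at least 50% at 8 µM in the primary screen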
# Jurkat NFkB inh – lowers PMA/ionomycin-induced NF-kB signal in Jurkat cells; PMA/ionomycin-induced NF-kB luciferase reporter, luminescence; inhibition, % at 4 µM; actives 0.53% (n = 330,000); in the data active means inhibition above about 50%
# Beta cell apopt – beta cell apoptosis inhibition | INS-1E cytokine-induced death, ATP luminescence, 48 h; percent of positive-control rescue, neutral wells zero | protection from apoptosis, % (test concentration not listed) | actives 0.8% (n = 300,000) | AID 435005;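 active means Every replicate reaches about 75%, or at least half do and their mean reaches it too, limit read from the data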;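 further: higher means more ATP so stronger rescue from cytokine killing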
# CSC inhib – cancer stem cell inhibition; inhibition, % at 7.5 µM; cancer stem cell-like cells viability, luminescence; actives 1.1% (n = 300,000); in the data active means inhibition above about 75%; tested in HMLE shEcad cells
# 697 NFkB inh – lowers PMA/ionomycin-induced NF-kB signal in 697 B cells; 697 B-cell NF-kB luciferase reporter, 16 h; inhibition, % at 4 µM; actives 0.33% (n = 330,000); AID 435022; in the data active means inhibition above about 35%
# Mdm2 MdmX conf – confirmation of human Mdm2/MdmX interaction inhibitors; shares compounds with Mdm2 MdmX PPI; Mdm2-MdmX binding, luminescent assay; inhibition, % at 8 µM; actives 55% (n = 10,000); AID 489028; in the data active means inhibition above about 40%
# FLuc counter – counter-screen for Mdm2/MdmX inhibitors: full-length luciferase; SaOS-2 full-length luciferase counterscreen, luminescence; shares compounds with Mdm2 MdmX PPI; inhibition, % at 8 µM; AID 504607; actives 77% (n = 6,200);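 active means mean inhibition at 8 µM reaching about 37%, which flags the compound as non-specific, limit read from the data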;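 further: p53-null SaOS-2 cells with luciferase driven by a doxycycline-inducible promoter; compound on cells about two nights before reading with doxycycline added after day one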
# Hits are given with their value; 0 = inactive; ? = inconclusive; - = not tested or not shown.
SMILES,Gli-Sufu block,Mdm2 MdmX PPI,Jurkat NFkB inh,Beta cell apopt,CSC inhib,697 NFkB inh,Mdm2 MdmX conf,FLuc counter
COc1ccccc1N1CCN(S(=O)(=O)c2c(C(=O)N3CCOCC3)c(C)n(C)c2C)CC1,0,0,0,0,0,0,-,-
CC(=O)c1c(C)[nH]c(C(=O)NC2CCSc3ccccc32)c1C (stereo not drawn),0,56,0,0,0,0,0,-
O=C1/C(=C/c2ccccc2F)SC(=S)N1CCC(=O)N1CCCCC1CCO (stereo not drawn),0,61,0,-,0,0,0,-
CC[C@H](C)[C@H](NC(=O)c1ccc(Cl)cc1)C(=O)OCC(=O)c1c(N)n(C)c(=O)n(C)c1=O,0,0,0,0,0,0,-,-
O=C(N/N=C1\CCCc2ccccc21)c1cccc([N+](=O)[O-])c1,0,0,0,0,0,0,-,-
O=C(N/N=C/c1ccc(Cl)c([N+](=O)[O-])c1)c1cc(-c2ccccc2)nc2ccccc12,0,100,0,0,96,0,0,-
COc1ccc(C(=O)c2coc3ccc(O)cc23)cc1,0,0,0,0,0,0,-,-
CCOC(=O)c1c(C)[nH]c(C(=O)N/N=C/c2cc([N+](=O)[O-])ccc2O)c1C,0,57,0,0,0,0,71,55
CCOC(=O)C1=C(N)n2c(s/c(=C/c3ccccc3)c2=O)=C(C(=O)OCC)C1c1ccccc1 (stereo not drawn),-,51.1,0,0,0,0,0,-
CN(C)CCCN(C(=O)c1cc(-c2cccs2)nc2ccccc12)c1nc2ccc(F)cc2s1,0,100,0,0,103,0,57,68
O=C(NNC(=O)c1c(O)c2ccccc2[nH]c1=O)c1ccccc1,0,0,0,0,0,0,-,-
CS(=O)(=O)N1CCC(Oc2cccc(C(=O)NCCCC3CCCC3)c2)CC1,0,0,0,0,0,0,-,-
COc1ccc(C(=O)/C=C/c2cc(OC)c(O)c(OC)c2)c(F)c1,0,51,0,0,?,0,0,-
CC(C)(C)OC(=O)C[C@@H]1C/C=C\C[C@@H](CC(=O)N(CCO)Cc2ccccc2)C(=O)NC[C@H](c2ccccc2)OC1=O,0,60,0,0,0,0,40,71
O=C(CCCN1C(=O)/C(=C\c2ccccc2)SC1=S)Nc1cccc(C(=O)O)c1,0,0,0,0,-,0,-,-
Cc1ccc(C(=O)OCC(=O)N(Cc2ccccc2)C(C)C)cc1C,0,0,0,0,0,0,-,-
Cc1ccc(C(=O)O/N=C(\N)c2ccccn2)cc1C,0,81.7,0,0,0,0,70.0,63.9
CCn1c(/C=C/N(C(C)=O)c2ccccc2)[n+](CCCS(=O)(=O)[O-])c2cc(Cl)c(Cl)cc21,0,0,0,0,0,0,-,-
C=CCC[C@@H](Cc1ccc(F)cc1)C(=O)OC[C@H](Cc1c[nH]c2ccccc12)NC(=O)[C@H](CC=C)CC(=O)N(CCO)Cc1ccccc1,0,88.3,0,-,-,0,0,74.2
C/C=C1\NC(=O)[C@H](C)NC(=O)[C@@H](NC(=O)[C@@H](Cc2ccc(O)cc2)NC(=O)[C@@H](NC(=O)/C(C)=C/C)C(C)C)[C@@H](C)OC(=O)[C@H](CCCCc2ccc(O)cc2)NC(=O)[C@@H](CCC(=O)O)NC1=O,0,0,0,-,-,0,-,-
CCN(CC)c1ccc(/C=N/Nc2ccc(C)cc2)c(O)c1,0,-,-,0,0,-,-,-
Cc1cc(=O)oc2cc(Oc3ccc([N+](=O)[O-])cc3[N+](=O)[O-])ccc12,0,60,0,0,0,0,65,52
COc1ccc(-c2cc(C)no2)cc1S(=O)(=O)N1CCN(c2cccc(C)c2)C(C)C1 (stereo not drawn),0,52.9,0,0,0,0,45.0,61.4
Clc1ccc(C2Nc3cccc4cccc(c34)N2)c(Cl)c1,0,-,-,-,-,-,-,-
Cc1ccc(C)c(NC(=S)Nc2ccc(S(=O)(=O)Nc3ncccn3)cc2)c1,0,0,0,0,-,0,-,-
SMILES,Gli-Sufu block,Mdm2 MdmX PPI,Jurkat NFkB inh,Beta cell apopt,CSC inhib,697 NFkB inh,Mdm2 MdmX conf,FLuc counter
CCOC(=O)c1c(C)[nH]c(C(=O)OCC(=O)NCc2ccc(F)cc2)c1C,0,78.4,0,0,-,0,0,-
COc1ccc2nc3cc(Cl)ccc3c(Nc3cc(CN4CCCC4)c(O)c(CN4CCCC4)c3)c2n1,-,98.9,0,?,0,0,53.2,77.2
CCC(=O)Nc1ccc(-c2ccc(NC(=O)CC)c(OC)c2)cc1OC,0,0,0,0,-,0,-,-
O=C(Nc1cccc(NC(=O)c2ccccc2Cl)c1)c1ccc([N+](=O)[O-])o1,0,60.6,0,96.1,0,0,58.0,42.4
Cn1c(=O)c2c(SCc3cccc(C(F)(F)F)c3)nc(-c3ccco3)nc2n(C)c1=O,0,83,0,0,0,0,0,-
Cc1cccc(C(=O)OCC(=O)NC2CC2)c1O,0,0,0,0,0,0,-,-
Cc1ccc(N(C(=O)CNC(=O)c2ccco2)C(C(=O)NC2CCCC2)c2cccnc2)c(C)c1 (stereo not drawn),0,0,0,0,-,0,-,-
Cc1cc(C)cc(NC(=S)NC2CC3CCC(C2)N3Cc2ccco2)c1 (stereo not drawn),0,0,0,0,0,0,-,-
COc1cc2[nH]c3c(N4CCN(c5ccc(Cl)cc5)CC4)ncnc3c2cc1OC,0,53.2,0,0,0,0,0,-
Cc1ccc(NC(=O)Nc2cccc([N+](=O)[O-])c2)cc1F,0,57,0,93,0,0,44,45
CCN(CC)S(=O)(=O)c1ccc(C(=O)Nc2nnc(COC)o2)cc1,0,0,0,0,0,0,-,-
Cn1cc(CN2CCCC(C(=O)Nc3cccc(-c4cc5ccccc5[nH]4)c3)C2)cn1 (stereo not drawn),0,60.0,0,-,0,0,0,-
O=Cc1ccc(OC(=O)Cc2ccc(F)cc2)cc1,-,0,0,0,0,0,-,-
O=C(N/N=C\c1ccc([N+](=O)[O-])s1)c1cncc(Br)c1,0,58,0,84,0,0,44,45
Cc1ccc2sc(N(CCCN(C)C)C(=O)CCS(=O)(=O)c3ccccc3)nc2c1C,0,60,0,0,0,0,57,0
CCCn1c(CN2CCN(C(=O)OCC)CC2)nc2cc(NC(=O)CC)ccc21,0,0,0,0,0,0,-,-
CCc1ccc(NC(=O)CSc2nc(N)c(NC(=O)c3ccc(F)c(F)c3)c(=O)[nH]2)cc1,0,0,0,0,0,0,-,-
COc1ccc(-c2n[nH]c(C)c2-c2ccc(Cl)cc2)c(O)c1OC,0,86.7,0,0,0,0,73.2,39.2
COc1ccccc1NS(=O)(=O)c1cccc(C(=O)N/N=C(\C)c2cccnc2)c1,0,0,0,0,-,0,-,-
CC(=O)NC1=C(Nc2ccc(N(C)C)cc2)C(=O)c2ccccc2C1=O,0,70,0,0,0,0,45,115
Cc1ccc(S(=O)(=O)N(CCCc2c(C)nc[nH]c2=O)c2ccccc2)cc1,0,-,-,-,-,-,-,-
O=C(Cc1ccc(Cl)cc1Cl)OCC(=O)c1ccc[nH]1,0,0,0,0,0,0,-,-

# Source: PubChem BioAssay (several laboratories)
